Bioassay records: PubChem, National Center for Advancing Translational Sciences (NCATS)
AmpC detergent: inhibitors of E. coli AmpC beta-lactamase with detergent. P00811. AID 485294. AmpC hydrolysis of nitrocefin, absorbance 480 nm, 0.01% Triton. Potency, µM (titrated, usually from 114 µM), inactives show top-dose activity change, negative = inhibition, usual class: inhibitors. actives 0.041% (n = 370,000);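 further: 0% = no-compound wells and -100% = no-enzyme wells; nearly all actives have a fitted effect of over 25% in size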
Target sequence (P00811 whole entry, looked up): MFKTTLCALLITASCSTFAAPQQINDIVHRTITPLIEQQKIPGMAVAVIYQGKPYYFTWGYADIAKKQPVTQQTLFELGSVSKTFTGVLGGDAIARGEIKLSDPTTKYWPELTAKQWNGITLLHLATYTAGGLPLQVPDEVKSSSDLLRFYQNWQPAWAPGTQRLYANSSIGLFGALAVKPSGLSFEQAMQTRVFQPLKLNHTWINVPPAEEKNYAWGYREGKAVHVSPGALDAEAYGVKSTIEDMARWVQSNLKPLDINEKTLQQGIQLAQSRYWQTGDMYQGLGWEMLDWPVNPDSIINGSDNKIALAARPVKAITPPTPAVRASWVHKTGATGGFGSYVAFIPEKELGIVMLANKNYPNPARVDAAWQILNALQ
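20 mM phosphate pH 7.0 + 0.01% (detergent screen) or 0.0001% Triton X-100; 5.3 nM AmpC reagent; cpd preinc 15 min RT; nitrocefin (800 uM stock) to start; A480 q20 s × 4 min; Activity was normalised to no-enzyme and no-compound control wells.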
SARS PLP yeast: blocks SARS-CoV papain-like protease in a yeast assay | S. cerevisiae expressing SARS-CoV PLpro, growth rescue | Potency, µM (series often up to 32.9 µM), for the others: top-dose activity, positive = growth rescue, most hits filed as activators | actives 0.19% (n = 330,000) | AID 485353; calls by dose curve; further: 0% is about no effect; nearly all actives have a fitted effect of over 55% in size
AmpC no deterg: blocks E. coli AmpC beta-lactamase in detergent-free assay; P00811; AmpC nitrocefin hydrolysis, absorbance 480 nm, 0.0001% Triton; Potency, µM (series often up to 57.1 µM), for inactives: at the top dose activity change, negative = inhibition, most hits filed as inhibitors; actives 0.52% (n = 330,000); AID 485341;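 further: plate controls were no compound for no effect and no enzyme for full effect; nearly all actives have a fitted effect of over 20% in size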
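20 mM phosphate pH 7.0 + 0.01% (detergent screen) or 0.0001% Triton X-100; 5.3 nM AmpC reagent; cpd preinc 15 min RT; nitrocefin (800 uM stock) to start; A480 q20 s × 4 min; Activity was normalised to no-enzyme and no-compound control wells.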
TbPYK inhibitor: blocks Trypanosoma brucei pyruvate kinase; TbPYK enzyme, Kinase-Glo Plus ATP luminescence, 45 min; Potency, µM (top dose mostly 76.8 µM), inactives show at the top dose activity, negative = inhibition, most hits filed as inhibitors; actives 0.12% (n = 410,000); further: on the % scale 0 is the no-effect control and ±100 the full control effect; nearly all actives have a fitted effect of over 50% in size
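T. brucei PYK with substrate was exposed to pin-transferred compounds across a concentration series, then started with 130 uM ADP (final). After 45 min at room temperature, Kinase-Glo Plus luminescence was read, normalized and curve-fitted.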
Sm TGR inh: inhibitors of Schistosoma mansoni thioredoxin glutathione reductase; AID 485364; purified TGR, DTNB reduction, TNB absorbance 405 nm; Q962Y6; Potency, µM (top dose mostly 114 µM), inactives show at the highest dose activity change, negative = inhibition, most hits filed as inhibitors; actives 3% (n = 360,000); further: on the % scale 0 is the no-effect control and ±100 the full control effect; nearly all actives have a fitted effect of over 60% in size
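TGR 20 nM + NADPH 100 uM (dispensed conc.), cpd preinc 15 min RT; start with NADPH (500 uM addition) then DTNB (15 mM addition). Kinetic TNB absorbance, 405 nm filter. Four-parameter Hill fit across titration.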
RE007 growth inh: less growth of the S. pombe RE007 Vpr strain | Potency, µM (top dose mostly 92.2 µM), inactives show at the top dose activity change, negative = less growth, usual class: inhibitors | actives 0.21% (n = 360,000) | S. pombe RE007 Vpr strain, BacTiter-Glo ATP luminescence, 24 h | AID 651644; active means well fitted falling curve with a large enough effect; inconclusive means small, poorly fitted or top-dose-only effect; inactive means no such curve, though single readings can be large or run the other way; further: on the % scale 0 is the no-effect control and ±100 the full control effect; nearly all actives have a fitted effect of over 50% in size
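Fission yeast RE007 carrying one integrated HIV-1 vpr copy, seeded at OD 0.01 in PMG+AL medium with 23 nL pinned compound. Grown 24 h at 30 degrees; viability read by BacTiter-Glo luminescence after 5 min.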
* hit, by the source's call; ? = inconclusive; . = not tested or not shown; [ ] = another dose, or the depositor's remark. A selection: hits, their analogues and other compounds. The true share with any hit is near 3.3%. Unless noted, the call rests on the fitted dose curve; in most records, active means well fitted curve in the direction sought with a large enough effect; inconclusive means small, poorly fitted or top-dose-only effect, or another doubt; inactive means no such curve, though single readings can be large; an effect the other way counts as inactive or inconclusive. Potency means the concentration at half of the fitted maximal effect.

SMILES	AmpC detergent	SARS PLP yeast	AmpC no deterg	TbPYK inhibitor	Sm TGR inh	RE007 growth inh
COc1ccc(-c2nc(CS(=O)CC(=O)N3CCN(C)CC3)c(C)o2)cc1OC (stereo not given)	?	1%	-1%	1%	?	-6%
COc1ccc(Br)cc1[C@@H]1Nc2ccc(C(=O)O)cc2[C@@H]2C=CC[C@@H]21	-10%	.	.	-28%	-20%	.
Cc1cc(C(F)(F)F)c2c(N)c(C(=O)Nc3c(Cl)cccc3Cl)sc2n1	-7%	.	.	-9%	15%	.
O=C(Oc1cccc2cccnc12)c1cccc(N2C(=O)C3C4CCC(C4)C3C2=O)c1 (stereo not given)	-5%	-13%	1%	?	-8%	16µM*
[O-]/C(=C(\C(=S)NCc1ccco1)[n+]1ccccc1)c1ccccc1Br	-1%	-2%	-16%	-18%	25µM*	-11%
O=C(CN1C(=O)/C(=C/c2ccco2)SC1=S)NC1CCS(=O)(=O)C1 (stereo not given)	?	-11%	-27%	0%	20µM*	-1%
C=CCn1c(SC(F)F)nc2scc(-c3ccco3)c2c1=O	?	-8%	-23%	-3%	50µM*	-14%
Cn1c(=O)c2c(SCC(=O)NCc3ccco3)nc(-c3ccccc3F)nc2n(C)c1=O	16%	.	.	-13%	-1%	.
CCOc1ccc(C(C)=O)cc1N1C(=O)C2C3C=CC(O3)C2C1=O (stereo not given)	0%	-41%	-12%	?	0.71µM*	?
C#CCNC(=O)C1=C[C@H](c2ccc(C#C)cc2)C[C@H](OCc2ccc(CO)cc2)O1	.	.	.	5%	.	1%
CC(C)c1ccc(NCCC(=O)c2cccs2)cc1	-15%	8%	-34%	0%	3.2µM*	32µM*
CCOc1ccc(NC(=O)Cn2cc(S(=O)(=O)NC)c(S(=O)(=O)NC)c2)cc1	7%	.	.	1%[15.4 µM]	1%	.
CCC(C)CCCCC(=O)N[C@@H](CCN)C(=O)N[C@H](C(=O)N[C@@H](CCN)C(=O)N[C@H]1CCNC(=O)C([C@@H](C)O)NC(=O)[C@@H](CCN)NC(=O)[C@H](CCN)NC(=O)[C@H](CC(C)C)NC(=O)[C@@H](CC(C)C)NC(=O)[C@H](CCN)NC1=O)[C@@H](C)O (stereo not given in full)	.	.	.	13%	.	.
CCOC(=O)C(=O)N/N=C/c1ccco1	4%	0%	-4%	-9%	2%	13%
CCCOc1ccc(N2C(=O)CC(N3CCN(c4ccccc4OC)CC3)C2=O)cc1 (stereo not given)	?	-37%	129%	-4%	50µM*	?
C/C(CCc1oc2c(Br)cc(Br)cc2c1-c1ccc(C)o1)=N\O	0%	-60%	-46%	-17%	16µM*	-15%
CCOC(=O)[C@H]1[C@H]2COc3ccc(OC)cc3[C@@H]2N2C(=O)CN(Cc3ccco3)C(=O)[C@@]12C	1%	-6%	40%	-5%	?	4%
Cc1ccc(C(=O)/C=C/N(C)C)o1	-4%	0%	-10%	-16%	0%	-25%
COc1ccc(Cl)cc1NC(=O)CCS(=O)(=O)c1cccc2nonc12	-2%	.	.	-10%	-25%	.
Cc1ccc(CC2C(=O)N(C)C(=O)N(C)C2=O)s1	2%	4%	-17%	?	40µM*	12%
COc1ccc(CC(=O)N2CCN(C)CC2)cc1OC	3%	-1%	-15%	1%	-13%	14%
CC(C)CCNC(=S)Nc1ccccn1	-1%	?	-18%	?	45µM*	-23%
CCOc1cc(C2c3c(-c4ccccc4)n[nH]c3C(=O)N2c2ccc(C(=O)O)cc2)ccc1O (stereo not given)	-8%	2%	-21%	-4%	25µM*	23%
CSc1cccc(NC(=O)C2CCCN(S(=O)(=O)c3ccc4c(c3)CCCN4C(C)=O)C2)c1 (stereo not given)	-4%	.	.	-13%	-1%	.
